NLRP3 yeast inh – NALP3 inhibition in yeast; inhibition, % at 10 µM; 0.39% of 330,000 active; AID 2825; Yeast reconstituted NLRP3/ASC/caspase-1, beta-gal luminescence, 24 h;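 active = inhibition of 50% or more; inactive = inhibition below 50%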;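 note: plate controls were induced DMSO wells for no effect and uninduced yeast grown without galactose for full effect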
tim23-1 inh – growth inhibitors of tim23-1 mutant yeast; 1.3% of 330,000 active; AID 463212; S. cerevisiae tim23-1 growth, BacTiter-Glo luminescence, 24 h; inhibition, % at 20 µM;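 active = growth inhibition of the mutant yeast at or above 50%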;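 note: temperature-sensitive mutant grown at 25 °C; plate controls were DMSO-treated mutant yeast for no effect and medium wells lacking yeast for full effect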
tim10-1 inh – growth inhibitors of tim10-1 mutant yeast. inhibition, % at 20 µM. S. cerevisiae tim10-1 ts strain growth, BacTiter-Glo, 24 h. 2.2% of 330,000 active;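 active = inhibition of at least 40%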;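 note: mutant grown at 25 °C; 0% = DMSO wells with yeast and 100% = wells holding no yeast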
NALP1 yeast inh – NALP1 inhibition; S. cerevisiae NALP1/ASC/caspase-1 growth, X-gal OD620, 72 h; inhibition, % at 10 µM; 0.61% of 280,000 active; AID 2071; in the data active = inhibition mostly above about 24%, no sharp cut-off; inactive = mostly below about 32%
TIM10 inh – growth inhibitors of TIM10 yeast strain; 1.4% of 330,000 active; inhibition, % at 10 µM; S. cerevisiae TIM10 strain growth, BacTiter-Glo luminescence, 24 h;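 active = inhibition of 40% or more at the single tested concentration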;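 note: wild-type TIM10 isogenic control strain grown at permissive 25 °C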
NALP3 yeast conf – NALP3 inhibition confirmation in yeast; shares compounds with NLRP3 yeast inh; 81% of 1,300 active; inhibition, % at 10 µM; yeast expressing human NALP3, luminescence; AID 435006; in the data active = inhibition above about 48%
Casp1 ASC ctr – caspase-1-ASC yeast counter-screen hit; shares compounds with NLRP3 yeast inh; yeast expressing Caspase-1-ASC, luminescence counter screen; inhibition, % at 10 µM; 66% of 1,000 active; AID 488784
NALP3 yeast rt – retest-confirmed inhibitor of NALP3 in yeast | shares compounds with NLRP3 yeast inh | yeast expressing human NALP3, luminescence read-out | inhibition, % at 10 µM | 53% of 1,000 active | AID 488794
* = called active by the depositor; . = no result shown. Compounds with a hit are over-represented: about 4.1% of the library has one in this group of screens. Cut-off read from the data, not from the text of the source, unless noted: active = inhibition above about 50%; inactive = the rest.

SMILES	NLRP3 yeast inh	tim23-1 inh	tim10-1 inh	NALP1 yeast inh	TIM10 inh	NALP3 yeast conf	Casp1 ASC ctr	NALP3 yeast rt
CC1=CC2=NC(=O)/C(=C\c3cccn3CCOc3cccc(C)c3)C(=N)N2O1	60*	28	14	47	12	3	.	.
Cc1ccc(C)c(NC(=O)c2cc3ccccc3o2)c1	55*	31	25	21	-14	44	52*	41
Nc1cc(N2CCCCC2)c([N+](=O)[O-])cc1Cl	51*	35	-4	36	-10	9	.	.
Cc1cc(C(=O)NNC(=O)Cc2ccc(Cl)c(Cl)c2)c(C)o1	23	9	-28	.	-17	.	.	.
Nc1c(-c2cccc(Cl)c2)cnn1-c1cccc(C(F)(F)F)c1	54*	31	17	23	17	73*	65*	50*
Cc1nonc1C(=O)N/N=C/c1cccc(O)c1	15	-11	4	28	-4	.	.	.
COc1ccc(C2=C(N)c3ccccc3C2=O)cc1	30	31	-30	4	20	.	.	.
O=C1C2C3C=CC(C3=C3CCCCC3)C2C(=O)N1c1ccccc1 (stereo not given)	58*	11	14	7	17	65*	40	30
O=C(CCl)Nc1cc(-c2ccccc2)nn1-c1ccccc1	55*	43	21	77*	26	66*	78*	69*
CCn1c(COc2ccc(C)cc2)nnc1SCc1ccc(C#N)cc1	61*	34	31	15	-3	71*	54*	39
CCN(CC)CC(C)OC(=O)COc1ccc(OC)cc1 (stereo not given)	1	10	5	2	10	.	.	.
CCCCOc1ccc(CSCCN)cc1Cl	67*	13	-3	7	5	76*	.	.
C=C(C)CNC(=S)NN=C1c2ccccc2-c2ccccc21	25	32	31	-18	19	.	.	.
CCN(CC(=O)Nc1c(F)cccc1F)C(=O)Cc1ccc2c(c1)CCC2	8	16	22	.	1	.	.	.
CCCNC(=O)c1cc2c3ccccc3n(C)c2s1	51*	44	36	55	31	50*	35	25
CC(c1cccs1)N(C)Cc1nc(CCc2ccccc2)no1 (stereo not given)	14	16	20	2	21	.	.	.
Cc1ccc(C(=O)NCc2ccccn2)cc1S(=O)(=O)N1CCCCC1	7	-20	0	-12	-18	.	.	.
Cc1ccc(C(=O)Nc2ccc(C(=O)N/N=C/c3c[nH]c4ccccc34)cc2)cc1	13	-12	16	17	18	.	.	.
CN(C)CC/C=C1/c2ccccc2Sc2c(O)cc(Cl)cc21	19	12	38	23	18	.	.	.
CSc1ccccc1OCc1cc(C(=O)N(C)Cc2cnccn2)no1	11	11	16	-1	3	.	.	.
Cc1cc(Cl)c(S(=O)(=O)NC2CCCCC2)cc1OCC(=O)Nc1nncs1	50*	4	-20	4	-13	50*	36	30
O=C1c2cccc(O)c2C(=O)c2c(O)cccc21	60*	44	22	76	27	64*	.	.
Brc1ccc2[nH]ncc2c1	53*	1	-10	8	-4	42	60*	43
O=C(CNC(=O)c1cccs1)Nc1ccc2c(c1)OCCO2	11	-13	-23	.	7	.	.	.
COc1cc(NC(=O)CN2C(=O)CN(C)C2=O)c(C)cc1[N+](=O)[O-]	81*	-19	12	17	7	34	.	.
SMILES	NLRP3 yeast inh	tim23-1 inh	tim10-1 inh	NALP1 yeast inh	TIM10 inh	NALP3 yeast conf	Casp1 ASC ctr	NALP3 yeast rt
CN(C(=O)C1CCCCC1)C1(C)CCS(=O)(=O)C1 (stereo not given)	13	2	7	.	1	.	.	.
CCCC(=O)C1=C(O)C(C(=O)OC)C(C)(C)CC1=Nc1ccc(C)cc1 (stereo not given)	15	38	26	9	15	.	.	.
Cc1ccc(C)c(Oc2nnnn2-c2ccccc2)c1	-108	30	28	3	27	-5	.	.
CCCCNC(C(=O)Nc1ccc([N+](=O)[O-])cc1Br)c1ccccc1 (stereo not given)	13	16	10	29	10	.	.	.
COc1ccc(C(=O)NNC(=O)COc2ccc(Cl)cc2)c(OC)c1	24	4	1	23	3	.	.	.
CC1(C)CC(=O)c2cnc(NC(=O)CSC(=S)N3CCCCC3)nc2C1	1	1	-8	6	-21	.	.	.
O=C1c2ccsc2SCCN1Cc1ccc(Cl)cc1	79*	35	10	-5	-2	83*	88*	80*
CN1CCN(c2ccccc2NC(=O)c2cc3c(s2)-c2ccccc2OC3)CC1	71*	13	27	.	39	76*	82*	76*
S=c1[nH]nc(-c2cccs2)n1/N=C/c1cn(-c2ccccc2)nc1-c1ccccc1	16	29	23	.	17	.	.	.
Cc1ccc(C)c(CSc2nnc(CCN)o2)c1	72*	8	16	3	7	80*	65*	72*
CNc1nc(SCc2ccc(C)cc2)nc2c1CCCC2	97*	34	28	99*	12	99*	99*	99*
CCCCNC(=O)CC1Nc2ccccc2NC1=O (stereo not given)	-1	13	13	.	9	.	.	.
O=C(Nc1ccc(Nc2ccccc2)cc1)C(Cl)(Cl)Cl	61*	43	-53	36	29	68*	.	.
CC1CCCN(c2ncnc3c2cnn3-c2ccccc2)C1 (stereo not given)	54*	31	16	33	-3	62*	.	.
N#CC(c1ccccc1O)N1N=C(c2ccccc2)CC1c1ccccc1 (stereo not given)	26	23	-39	-27	27	.	.	.
CCCCCCSc1ccc([C@H]2N[C@@](Cc3ccccc3)(C(=O)OC)[C@H]3C(=O)N(C)C(=O)[C@@H]23)cc1OC	17	4	4	.	-1	.	.	.
CC1(c2nnc(-c3ccccc3)o2)CC(c2c(Cl)cccc2Cl)=NO1 (stereo not given)	55*	30	-1	.	-36	71*	32	37
CC(C)(C)SCCNS(=O)(=O)c1ccc(Cl)cc1	16	38	32	-1	7	.	.	.
CC(C)CC(NC(N)=O)C(=O)Nc1ccc(Cl)c(Cl)c1 (stereo not given)	18	18	-6	2	-1	.	.	.
CCOC(=O)c1sc(Nc2cccc(Cl)c2)nc1C	22	34	30	12	5	.	.	.
COc1ccc(C(=O)Nn2c(SCC(=O)NC3CCCC3)nc3ccccc3c2=O)cc1	9	-13	5	10	-10	.	.	.
Cc1ccc(-c2nc3ccccc3[nH]2)cc1NC(=O)c1ccc2c(c1)OCO2	60*	-10	-25	5	-25	59*	56*	59*
Cc1ccccc1N1C(=O)CN(Cc2sccc2C)C1=S	15	46	31	30	25	.	.	.
